Not all results are given here.
TNAP Pi inh: inhibitors of human tissue-nonspecific alkaline phosphatase | inhibition, % at 20 µM | purified TNAP, pNPP, malachite green phosphate absorbance | P05186 | 21,000 tested, under 10 active
Target sequence (P05186 whole entry, looked up): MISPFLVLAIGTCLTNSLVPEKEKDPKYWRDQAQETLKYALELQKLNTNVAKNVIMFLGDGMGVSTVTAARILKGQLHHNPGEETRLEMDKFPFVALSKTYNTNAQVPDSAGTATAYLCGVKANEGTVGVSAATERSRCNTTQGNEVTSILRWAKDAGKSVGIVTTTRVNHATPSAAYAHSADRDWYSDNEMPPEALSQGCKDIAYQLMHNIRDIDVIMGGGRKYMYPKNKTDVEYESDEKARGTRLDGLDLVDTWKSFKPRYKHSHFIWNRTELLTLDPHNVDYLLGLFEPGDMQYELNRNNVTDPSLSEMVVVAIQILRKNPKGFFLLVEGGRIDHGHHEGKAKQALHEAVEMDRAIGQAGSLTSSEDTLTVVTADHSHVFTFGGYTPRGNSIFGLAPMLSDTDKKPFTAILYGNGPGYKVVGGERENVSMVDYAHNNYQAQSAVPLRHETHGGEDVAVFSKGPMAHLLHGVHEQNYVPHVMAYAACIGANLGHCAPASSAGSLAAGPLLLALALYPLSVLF
TNAP inh pNP: inhibitors of human tissue-nonspecific alkaline phosphatase. 21,000 tested, under 10 active. AID 615. purified TNAP, pNPP hydrolysis, absorbance 405 nm. inhibition, % at 20 µM. P05186
Large screens that a line does not name were inactive.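 How the source made its calls: active means inhibition above 50% at the 20 µM single-dose screen; inactive means the rest.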

COc1ccccc1N(CCC#N)C(=O)CSc1nc(-c2ccccc2)cn1N	none
CC1(c2cccs2)CC(c2cccs2)=C(C#N)C(=O)N1 (centres undefined)	none
CCOc1cccc(N2C(=O)CC(NCc3ccc(S(N)(=O)=O)cc3)C2=O)c1 (centres undefined)	none
Cc1ccc(N2C(=O)CC3(CC4C=CC3C4)C2=O)cc1 (centres undefined)	none
CCOc1cccc(C(=O)Nc2ccccc2N2CCN(C(=O)C(C)C)CC2)c1	none
CCCn1c(SCC(=O)NCCc2ccc(Cl)cc2Cl)n[nH]c1=O	none
COc1ccc(/C(O)=C2/C(=O)C(=O)N(CCN3CCOCC3)C2c2ccccn2)cc1 (centres undefined)	none
COc1ccc(N2CCN(c3nc4c(c(=O)[nH]c(=O)n4C)n3CCCc3ccccc3)CC2)cc1	none
CC(C)(C)NC(=O)CSc1nccn1Cc1ccccc1	none
N#Cc1nc(-c2ccco2)oc1NCCCn1ccnc1	none
CCn1cc(C(=O)O)c(=O)c2cnc(N3CCN(C(=O)Nc4cccc5ccccc45)CC3)nc21	none
O=C(CN1CCCC1=O)NC1(C(F)(F)F)NC(=O)N(Cc2ccccc2)C1=O (centres undefined)	none
CCOC(=O)CN1C(=O)C(O)(C2CCc3ccccc3C2=O)c2ccccc21 (centres undefined)	none
CCC(=O)Nc1ccc(-c2nnc(SCC(=O)NCC3CCCO3)n2C)cc1 (centres undefined)	none
CN(Cc1ccccc1)C(=O)CSc1nnc(-c2ccco2)n1-c1ccccc1	none
COc1ccc(CCn2c(-c3ccco3)nc3oc4ccccc4c(=O)c3c2=O)cc1	none
Cc1nc2cc(F)ccc2n1C1CCN(S(=O)(=O)c2ccccc2)CC1	none
Cc1ccc2[nH]c3c(c2c1)CN(C(=O)CN1CCN(c2ccccc2F)CC1)CC3	none
COCCNC(=O)C1CCN(S(=O)(=O)c2ccccc2)CC1	none
CC(=O)N1CCN(c2ccc(NC(=O)c3ccccc3Br)cc2Cl)CC1	none
O=C(CSc1n[nH]c(-c2ccc(S(=O)(=O)N3CCCCC3)cc2)n1)Nc1nccs1	none
C=CC[N+](C)(C)CCCNC(=O)/C=N/O	none
CCn1c(=O)c(C2=NS(=O)(=O)c3ccccc3N2)c(O)c2ccccc21	none
COc1ccccc1NCCC(=O)OCC(=O)Nc1ccc(Cl)cn1	none
CCN(C(=O)c1cccc(F)c1)c1ccccc1C	none
CCOc1cc(C2NC(=O)NC(C)=C2C(=O)OCc2ccccc2)ccc1O (centres undefined)	none
COC(=O)c1ccc2c(=O)n(CCN3CCOCC3)c(=S)[nH]c2c1	none
OC(CN1CCN(c2cccc(C(F)(F)F)c2)CC1)c1c[nH]c2ccccc12 (centres undefined)	none
ONC=Nc1cccc2nonc12	none
COc1ccccc1NS(=O)(=O)c1cc(Cl)ccc1OC	none
CCCCOc1ccc(/C(N)=N/O)cc1	none
CC1(C)CN=C(N2CCN(C3=NCC(C)(C)S3)CC2)S1	none
CCOC(=O)CSc1nc(C2CC2)nc2ccccc12	none
CCOC(=O)NC1(NC2CCCCC2)Oc2ccccc2O1	none
CCCc1cc(NCCN2CCOCC2)n2c(nc3ccccc32)c1C#N	none
COc1cc(N2CN=c3s/c(=C\c4ccccn4)c(=O)n3C2)cc(OC)c1OC	none
CN(C)S(=O)(=O)c1ccc(S(=O)(=O)N(Cc2ccccn2)Cc2ccco2)cc1	none
CC1=C(C#N)c2nc(N)c(C#N)c(C)c2/C1=C\c1ccccc1	none
Cn1c(OCc2ccc3c(c2)OCO3)nc2c1c(=O)n(Cc1cccc(Cl)c1)c(=O)n2C	none
COc1ccc2c(c1)N(C)C(=O)CC(c1ccccc1)=N2	none
CCn1c(SCC(=O)Nc2nc3ccc(OC)cc3s2)nc2c1c(=O)n(C)c(=O)n2C	none
O=C(N1CCCC1)N1CCN(c2ncnc3c(-c4ccc(Cl)cc4)nsc23)CC1	none
CCOC(=O)C(C)Oc1ccc(C2NC(=O)NC(C)=C2C(=O)Nc2ccccc2C)cc1 (centres undefined)	none
CCCn1c(=O)c(C(=O)Nc2nnc(C)s2)c(O)c2ccccc21	none
CC(=O)Oc1c(Cl)c(N2CCOCC2)c(OC(C)=O)c2ccccc12	none
COc1c(Cl)ccc(Cl)c1C(=O)OCC(=O)O	none
CC(=O)C1=C(C)Nc2ncnn2C1c1ccccc1OCc1ccccc1 (centres undefined)	none
O=C(N1CCCC1)n1c(Cc2ccccc2)nc2ccccc21	none
CCCc1nc2ccccc2c(=O)n1/N=C/c1c(C)[nH]n(-c2ccc(C)cc2)c1=O	none
C=C(C)n1c(=O)[nH]c2ccccc21	none
COc1cc2nc(CN3CCN(c4ncc(C(F)(F)F)cc4Cl)CC3)[nH]c(=O)c2cc1OC	none
CN(c1ccccc1)C(c1ccc(F)cc1)c1nnnn1C1CCCC1 (centres undefined)	none
CN(CCO)C(=O)CCC(=O)Nc1ccc(S(N)(=O)=O)cc1	none
CCOc1cc(C(=O)NCCOC)ccc1OC	none
Cc1c(CCC#N)c(N2CCN(C3CCCCC3)CC2)n2c(nc3ccccc32)c1C#N	none
COc1cc(C2c3c(oc4ccccc4c3=O)C(=O)N2Cc2ccncc2)ccc1O (centres undefined)	none
CC1(C)CC(=O)C(C=NCCCn2ccnc2)=C(O)C1	none
COc1ccc(-c2nnnn2CCc2ccccc2)cc1	none
COc1ccc(OC)c(S(=O)(=O)N2CCC(C(=O)N3CCc4ccccc4C3)CC2)c1	none
CCCC(c1nnnn1Cc1ccco1)N1CCC(C(N)=O)CC1 (centres undefined)	none
CN(C)CCNC(=O)C(C(=O)c1ccc(F)cc1)n1ccccc1=O (centres undefined)	none
CC(C)NC(=O)CSc1nncn1-c1ccccc1	none
Cc1ccc(/C=C/C2=Cc3c(sc(NC(=O)CSc4n[nH]c(N)n4)c3C#N)C(C)(C)C2)o1	none
Cc1ccccc1NC(=O)CCC(=O)OCCCC(F)(F)C(F)(F)F	none
CC1(C2(O)CC(c3ccccc3)ON2)CCCCC1 (centres undefined)	none
